In all, about 68,000 compounds went through this assay and about 2,700 (4%) showed an effect of 50% or more. The list comes from a sample in which strong results are over-represented; it also holds similar structures and randomly drawn compounds.

The test system of this assay is Plasmodium berghei. Description: Screen against P. berghei liver stage (PbLuc), transformed with Luciferase, at 2uM. It is filed as functional, HepG2. Particulars: tested at 2 uM.
Consider `Cc1ccc(CN2CCOC(C)(c3cnn(C)c3)C2)cc1` (stereo not given), for which the INHIBITION is recorded as 21%.
Then `O=C(Nc1cccnc1-n1cc(Cl)cn1)C1CC1`, with -43.89%; and `O=C(O)[C@@H]1CN(Cc2c[nH]c(CC3CCCC3)n2)C[C@H]1c1ccncc1`, with 25.35%; and `CCc1cnc(CN(C(C)=O)C2CCN(CCc3cccs3)C2)o1` (stereo not given), with -9.66%.
The result for `CC(C)(CNC(=O)Nc1nccs1)N1CCOCC1` reads 64.2%; that for `COc1ccccc1CN(CC1CCCO1)C(=O)c1scnc1C` (stereo not given), 21.54%; that for `COc1ccccc1C(=O)N1CCC(Oc2ccc(C#N)cn2)CC1`, 64.74%.
For `CS(=O)(=O)CCC(=O)N1CCC2(CCCN(C3CCOCC3)C2=O)C1` (stereo not given), the INHIBITION is given as -11.19%.
Take `Cc1cnn(C2CCCN(C(=O)c3ccc4c(c3)CCC4)C2)c1` (stereo not given): the INHIBITION was found to be 56.02%.
For `CCC(CO)NC(=O)c1cc(COc2ccc(OC)cc2Cl)[nH]n1` (stereo not given), the INHIBITION was 45.82%.
As for `Cc1cccc(NCc2ncc(C(C)(C)C)o2)c1`, the INHIBITION turned out to be 75.37%.
As to `COc1ccc(C(C)NCc2nnc(C)s2)cc1F` (stereo not given), the INHIBITION was 52.98%.
With `O=C(CN1CC(c2nc(-c3ccco3)no2)C1)NCC1CCCO1` (stereo not given), the INHIBITION is listed as 23.01%.
For `O=C(c1cnc(C2CC2)nc1O)N1CCN(Cc2ccccc2F)CC1`, the INHIBITION is listed as 15.34%.
As for `CC[C@@]1(O)CCN(C(=O)CN(C)Cc2ccc(F)cc2)C[C@H]1O`, the INHIBITION was 25.06%.
The result for `CC(=O)N[C@@H]1CN(C(=O)c2cc(C)oc2C)C[C@H]1c1ccc(C)o1` reads -29.82%; that for `Cn1nc(Cn2ccnc2)c2c1CN(Cc1ccoc1)C2`, 4.26%; that for `Cc1nc(C)n(CC2CCCCN2CC(=O)NC(C2CC2)C2CC2)n1` (stereo not given), 17.75%.
Then `CNc1cncc(C2CCCN2c2cc(C)ncn2)n1` (stereo not given), with 5.15%.
For `COc1ncccc1CN1CCC2(CC1)CC(OCC1CC1)CO2` (stereo not given), the INHIBITION is -23.93%.
`Cn1nnnc1SC1CCN(c2ccccc2Cl)C1=O` (stereo not given): the INHIBITION was found to be 4.99%.
For `Cc1cc(C)n(CC2CN(Cc3nc(C4CC4)no3)CCO2)n1` (stereo not given), the INHIBITION is reported as 37.31%.
With `CC(C)N1CCc2c(CN(C)Cc3ccco3)cncc2C1`, the INHIBITION worked out at 16.48%.
The result for `CCc1ccc(C(COC)NC(=O)c2ccc(C(N)=O)cc2)o1` (stereo not given) reads 15.56%.
As for `CC(C)(C)c1nnc(CN2CCCC(Cn3cncn3)C2)o1` (stereo not given), the INHIBITION was 15.31%.
As to `O=C(CCC(=O)N1CCCC1c1ccsc1)N1CCOCC1` (stereo not given), the INHIBITION is reported as -26.92%.
Then `CCOC(=O)C1CCN(C(=O)Cn2ccc3cc(Br)ccc32)CC1`, with 21.14%; and `CCn1c(C2CCN(C(=O)c3ccc4cc[nH]c4c3)CC2)n[nH]c1=O`, with -9.71%.
For the compound `COCCC(=O)N1CC[C@@H]2O[C@@H](C)C[C@H]2C1`, the INHIBITION is on record as 22.01%.
As for `COc1ccc(F)cc1C(=O)N1CCC2(CCC(=O)N(C(C)C)C2)CC1`, the INHIBITION is on record as 23.76%.
Consider `NC1CCc2c(ccc(=O)n2Cc2ccncc2)C1` (stereo not given), for which the INHIBITION was determined as 55.11%.
Take `c1ccc(NCc2ccc(Cn3ccnc3)cc2)nc1`: the INHIBITION is reported as 17.64%.
On to `NC(=O)c1ccc(CNC(=O)Nc2cn[nH]c2)cc1`, for which the INHIBITION is given as 26.06%.
Consider `CC(NC(=O)c1cc(-c2cccc(Cl)c2)no1)C(=O)N(C)C` (stereo not given), for which the INHIBITION is on record as 50.59%.
The result for `O=C1CCCN1CCCC(=O)N1CCCC(Cc2cccnc2)C1` (stereo not given) reads -11.81%; that for `Cc1cc(NC(=O)CNC2CCc3ncnn3C2)no1` (stereo not given), 8.42%.
For the compound `COCCc1noc(CN2CCOC(Cn3nc(C)cc3C)C2)n1` (stereo not given), the INHIBITION was -85.26%.
Then `Cc1cnc(C(=O)N2C[C@@H]3CC[C@H]2CN(c2cnccn2)C3)cn1`, with 53.98%; and `Cc1nc(N[C@H]2COC[C@@H]2N2CCCCC2)c2c(C)nn(C)c2n1`, with -11.88%; and `Fc1ccc(OCCCNC2=NCCN2)cc1`, with 6.36%.
On to `CN(Cc1ccncn1)C(=O)CCc1[nH]nc2c1CCCC2`, for which the INHIBITION is given as -2.31%.
Turning to `O=C(Cc1ccc(F)cc1)NCCNS(=O)(=O)C1CCCC1`, the INHIBITION was -36.61%.
In the case of `O=C(CCN1CCOCC1)Nc1cccc(CNCc2ccsc2)c1`, the INHIBITION amounted to 3.54%.
The result for `COCC(=O)N1CCCCC1c1nccc(C)n1` (stereo not given) reads 18.22%; that for `O=C(C1CC1)N1CCC[C@]2(C[C@@H](OCc3ccncc3)CO2)C1`, 2.4%; that for `CCn1cc(-c2cc(C(F)F)n3nc(CCC(=O)O)nc3n2)cn1`, 61.61%.
In the case of `CNC(=O)c1cc2c(nc1N(C)C)CCN(c1ncc(C)cn1)CC2`, the INHIBITION is -37.2%.
For the compound `O=C(NCCCNC(=O)C1CCC1)NCCn1cccc1`, the INHIBITION is 7.33%.
For the compound `COc1ccccc1CC(=O)N1CCCC(n2nc(C)nc2C)C1` (stereo not given), the INHIBITION is 59.23%.
Regarding `O=C(NCCN1CCCC(CO)C1)c1ccc2sccc2c1` (stereo not given), the INHIBITION is on record as 13.99%.
Consider `COc1cccc(CC(=O)N2CCc3ncnc(C)c3CC2)c1`, for which the INHIBITION is recorded as 19.49%.
Then `CCC(C)C(=O)N(C)Cc1cc(F)ccc1N1CCC(OC)CC1` (stereo not given), with 15.56%; and `COCCN1CC[C@@H]2O[C@@H](COCC(=O)N3CCCC3)CC[C@@H]21`, with -14.49%; and `CSCCC(=O)N1CCN(CC(C)O)CC1` (stereo not given), with 52.3%.
`CC[C@H]1N(CC2CCC2)CCC[C@]12CCC(=O)N2Cc1ccncc1`: the INHIBITION came to 65.54%.
Take `CSCCC(Nc1nc(C)cc(C)n1)C(=O)NCC1CCOCC1` (stereo not given): the INHIBITION is reported as 0.62%.
In the case of `Cc1cccc(-c2ccc(C(=O)NCC3CCOC3)c(=O)[nH]2)c1` (stereo not given), the INHIBITION amounted to 17.39%.
As to `O=S(=O)(NCC1CCN(c2cnccn2)CC1)c1ccc(F)c(Cl)c1`, the INHIBITION was determined as 20.8%.
Consider `COc1cc(CN(C)C(=O)NCCC(=O)NC2CCCC2)ccc1SC`, for which the INHIBITION was 49.88%.
As to `CC(=O)N1CCC2(CC1)[C@@H]1CN(Cc3cccnc3)C[C@@H]1C(=O)N2C`, the INHIBITION is listed as 35.89%.
For the compound `CC[C@@H](Cn1ncc2ccccc2c1=O)NC(=O)c1cnccn1`, the INHIBITION is on record as -10.89%.
As for `CC(C)n1nc2c(cc1=O)CN(CCOc1ccc(C#N)cc1)CC2`, the INHIBITION amounted to 9.8%.
In the case of `Cc1nc(C(=O)N(C)[C@@H]2CCC[C@@H](Oc3ccccc3)[C@@H]2O)co1`, the INHIBITION came out at 9.47%.
For the compound `O=C(CCc1nc(C2CC2)no1)c1ccccc1`, the INHIBITION was 53.65%.
Then `COC1(CNC(=O)c2ccc(Cl)c(Cl)c2)CCSC1` (stereo not given), with -26.56%; and `CCCC12CN3CC(C)(CN(C1)C3c1[nH]c(=O)[nH]c(=O)c1C)C2=O` (stereo not given), with 16.49%.
Regarding `O=C1CCCc2[nH]c(=O)c(C(=O)N(CC3CCCCC3)C3CC3)cc21`, the INHIBITION worked out at 67.44%.
Regarding `CCN(CCn1cccn1)Cc1nc(-c2ccoc2)oc1C`, the INHIBITION is -16.71%.
Then `O=C(Nc1cnc2n1CCCC2)c1cccc(NC(=O)C2CCCC2)c1`, with 22%; and `O=C(NCC(O)(c1cccs1)C1CC1)NC1CCCCC1` (stereo not given), with -11.54%; and `Cc1cc(CN2Cc3ccccc3CC2c2nnc(C)o2)on1` (stereo not given), with 21.91%.
Take `Cc1occc1C(=O)NCC(O)c1ccc(Cl)s1` (stereo not given): the INHIBITION is 43.44%.
The result for `Cc1nn(C)c(C)c1C(=O)NN1CCOCC1` reads 27.88%.
Turning to `Cc1cccc(CNC(Cc2ccsc2)c2nc(C)c(C)s2)n1` (stereo not given), the INHIBITION was 8.75%.
With `C[C@H]1C[C@H]2CN(C(=O)CCc3ccccc3)CC[C@H]2O1`, the INHIBITION is listed as 65.32%.
Regarding `CCc1cnc(CN(C(C)=O)C2CCN(CCc3ccncc3)C2)o1` (stereo not given), the INHIBITION is 17.31%.
In the case of `CC1CN(CC(=O)NC2CCOCC2)CCN1Cc1nccn1C` (stereo not given), the INHIBITION is listed as -0.99%.
As to `CS(=O)(=O)CCCNC1(c2ccc(Br)cc2)CCC1`, the INHIBITION is on record as 55.36%.
In the case of `Clc1ccc(C2(CNC3=NCCN3)CCCC2)cc1`, the INHIBITION is 6.85%.
Turning to `CCOCCN1CCN(Cc2coc(-c3cccc(F)c3)n2)CC1`, the INHIBITION is 62.13%.
Take `Cc1ccc(CN2CCCC3(CCCCN3S(C)(=O)=O)C2)s1` (stereo not given): the INHIBITION is -40.37%.
Consider `CCN(Cc1noc(C)n1)C(=O)C(c1ccc(C)cc1)N(C)C` (stereo not given), for which the INHIBITION was -0.28%.
In the case of `O=C(CCN1CCCCO1)NCc1cn2c(n1)SCC2`, the INHIBITION is reported as 21.36%.
For `COc1c(CNC2CCc3ccccc32)c(C(C)C)nn1C` (stereo not given), the INHIBITION stood at 24.65%.
As for `Cc1ccc(S(=O)(=O)NC(C)C#N)cc1Br` (stereo not given), the INHIBITION is on record as -29.94%.
Then `CN(Cc1ccco1)C[C@H]1OC[C@@H]2CN(c3ncc(F)cn3)CC[C@@H]21`, with 17.89%.
On to `O=C(O)c1cccnc1N1CCN(Cc2ccc(F)cc2)C(CCO)C1` (stereo not given), for which the INHIBITION amounted to 78.43%.
As for `OC(CNCCn1cccn1)c1cccc(Br)c1` (stereo not given), the INHIBITION came to -69.91%.
For the compound `O=C(O)CSc1nnc(-c2cn[nH]c2)n1-c1ccccc1Cl`, the INHIBITION came to 37.77%.
Regarding `CCOc1cccc2c1OCC(=O)N(c1ccc3c(c1)OCO3)C2`, the INHIBITION is 25.73%.
With `CCCNc1ccc(C(=O)NCCc2cccc(OC)c2)cn1`, the INHIBITION was 19.09%.
Regarding `CCc1cnc(CNC(=O)NCCc2ccc(O)cc2)s1`, the INHIBITION amounted to 47.59%.
For `CCc1nnc(Nc2cc(C)nc(C3CCN(c4ncccn4)C3)n2)s1` (stereo not given), the INHIBITION amounted to -10.89%.
With `COc1ccc(CC(=O)N2Cc3nccn3CC(CN(C)C)C2)cc1` (stereo not given), the INHIBITION is 35.26%.
Take `CCS(=O)(=O)N1CCc2ccc(NC(=O)Nc3ccccc3C)cc21`: the INHIBITION is recorded as -7.56%.
Then `CCNC(c1ccc(C)cc1)c1cccnc1` (stereo not given), with -41.21%; and `OCCOCCN1CCCC1c1cccc(Cl)c1` (stereo not given), with -17.64%; and `CC(C)(C)c1ncc(C(=O)NCCSc2ccccn2)c(O)n1`, with 68.02%.
For `COc1ccc(-c2nc(C#N)c(N(C)C)o2)cc1S(=O)(=O)N(C)C`, the INHIBITION was -36.29%.
Consider `COc1cccc([C@H]2CN(C(C)=O)[C@@H]3CCN(Cc4ccsc4)C[C@H]23)c1`, for which the INHIBITION was -24.17%.
As for `C[C@H](O)CNc1cc(-c2ccncc2)ncn1`, the INHIBITION was determined as -29.38%.
Turning to `COc1ccc(CN2CC(O)CN(C(=O)c3ccccc3)CC2=O)cc1` (stereo not given), the INHIBITION is on record as -21.31%.
On to `Nc1ccc(C(=O)N2C[C@H]3CC[C@@H](C2)N(Cc2ccccc2)C3)cn1`, for which the INHIBITION worked out at 57.85%.
Then `COc1ccc(C)cc1CN(C)CCCNS(C)(=O)=O`, with -81.99%; and `CCc1nc(CCNC(=O)Nc2ccc(C(=O)NC)cc2)cs1`, with -58.5%.
